Source: PubChem BioAssay
An excerpt weighted towards active compounds, which were near 2.4% of everything screened.
D2 PAM-1 = potentiates the human D2 dopamine receptor allosterically; P14416; potentiation, % (test concentration not listed); DiscoveRx D2 beta-arrestin cells, luminescence, 90 min; 100% = 57 uM dopamine signal; actives 0.23% (n = 360,000); in the data active means potentiation above about 50%
Target sequence (P14416 whole entry, looked up): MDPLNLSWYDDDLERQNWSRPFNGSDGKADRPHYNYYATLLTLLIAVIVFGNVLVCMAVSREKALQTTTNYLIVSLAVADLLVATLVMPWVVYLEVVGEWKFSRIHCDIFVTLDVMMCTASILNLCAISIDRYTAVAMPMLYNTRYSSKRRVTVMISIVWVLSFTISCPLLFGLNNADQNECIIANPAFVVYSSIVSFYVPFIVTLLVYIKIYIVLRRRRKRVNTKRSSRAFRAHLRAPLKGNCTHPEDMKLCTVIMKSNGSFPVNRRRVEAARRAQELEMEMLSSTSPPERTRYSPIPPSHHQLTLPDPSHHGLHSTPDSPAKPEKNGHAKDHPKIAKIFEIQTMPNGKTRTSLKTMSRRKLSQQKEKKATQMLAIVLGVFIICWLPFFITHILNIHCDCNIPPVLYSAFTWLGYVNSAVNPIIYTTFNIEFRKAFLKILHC
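PathHunter beta-arrestin assay in DiscoveRx D2 cells. Compounds were added with an EC20 of dopamine (50 nM final) for 90 min at 37 deg C. Luminescence was read 1 h after detection reagent, with 57 uM dopamine as the EC100 control.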
D2 ag-1 = human D2 receptor agonism in beta-arrestin assay. actives 0.084% (n = 360,000). P14416. DiscoveRx PathHunter D2 beta-arrestin, luminescence, 90 min; 100% = 57 uM dopamine signal. activation, % (test concentration not listed); in the data active means activation above about 40%
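DiscoveRx PathHunter D2 beta-arrestin cells (2,100/well) attached overnight, then compound-stimulated 90 min at 37 C in HBSS/10 mM HEPES/0.1% Tween-20 buffer; beta-galactosidase complementation read by luminescence after 1 h at ambient temperature. Dopamine 57 uM final (EC100) as control.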
D2 PAM-2 = D2 dopamine receptor (human) potentiation. HEK293 T-REx D2, calcium flux, EC20 dopamine potentiation. potentiation, % at 10 µM. actives 0.34% (n = 340,000). AID 485347;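 active means potentiation over 3 SD above the plate norm, cut at about 30% in these data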
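Cells plated with tetracycline inducer and held overnight at 30 C; calcium dye loaded 30–90 min at room temperature; baseline taken, compound added and read 180 s; EC20 dopamine then added and read 180 s.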
D2 antag = antagonizes the human D2 dopamine receptor; P14416; HEK293 TREx D2 cells, calcium flux, dopamine EC80; inhibition, % at 10 µM; actives 2% (n = 340,000); AID 485344; in the data active means inhibition above about 30%; inactive means below that, where a call was filed
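Tetracycline-induced HEK293 T-REx cells expressing D2 force-coupled to calcium signalling were dye-loaded, exposed to compound for 180 s, then challenged with an EC80 of dopamine; calcium flux was followed kinetically for a further 180 s.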
D2 ag-2 = D2 dopamine receptor (human) agonism; HEK293 T-REx D2 cells, calcium flux agonist mode; activation, % at 2 µM; actives 0.53% (n = 340,000);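 active means activation over 3 SD above normal in the single-dose calcium agonist read, cut at about 30% in these data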
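Calcium-flux readout, 1 cycle/sec over 180 s following compound pin transfer, in inducible HEK293 Trex D2 cells (force-coupled); dopamine controls included. Positive calcium responses during this window marked compounds as potential agonists.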
Large screens that a line does not name were inactive.

COc1ccc(/C=C/C(=O)Nc2ccccc2C(=O)NCC(c2ccc(OC)cc2)N(C)C)cc1 (stereo not given)	D2 antag 60 (no result: D2 PAM-2)
CC1CCN(CCCOc2ccc(OCc3ccccc3)cc2)CC1	none
S=C(NCc1ccc(Cl)cc1)NC1CCN(Cc2ccccc2)CC1	D2 antag 71
COc1ccc2c(CN3CCCC3)cc(=O)oc2c1	none (no result: D2 PAM-2, D2 antag, D2 ag-2)
Cn1c(CCN2CCOCC2)nc2cc(NS(=O)(=O)c3ccccc3)ccc21	none
CCOc1ccc(NC(=O)c2cc(OC)nc3ccccc23)cc1	D2 antag 57
CCOc1ccc(CCNC(=O)c2nn(-c3ccc(OC)cc3)c(=O)c3c2c2ccccc2n3C)cc1OCC	none (no result: D2 PAM-1, D2 ag-1, D2 antag)
COc1ccccc1C(=O)NCCC(=O)NCCC12CC3CC(CC(C3)C1)C2	none
CCC(C)(C)NC(=O)CN(Cc1ccc2c(c1)OCO2)C(=O)CCC(=O)Nc1cc(C)ccn1	D2 antag 42
Cc1cc(OC(=O)c2ccco2)c(Sc2ccccc2[N+](=O)[O-])c(=O)o1	D2 antag 33.8
CC(C)c1ccccc1OCC(=O)N(C)CC(=O)Nc1ccc(F)cc1	D2 antag 55.8
O=c1[nH]nc(CNc2ccc(O)cc2)c2ccccc12	D2 PAM-1 71
CN(CCC#N)C(=O)Cn1nc(Cc2ccncc2)c2ccccc2c1=O	D2 antag 35.2
Cc1ccccc1C(=O)NC1CCN(C(=O)N2CCOCC2)CC1	D2 PAM-2 35.7
COc1ccc(CCNC(=O)C2CC(=O)N(C3CCCCCCC3)C2)cc1OC (stereo not given)	D2 antag 93
CC1=C(C(=O)OCc2ccc3c(c2)OCO3)C(c2ccccc2)NC(=O)N1 (stereo not given)	D2 PAM-1 52.8, D2 ag-1 inconclusive, D2 antag 44.5
Cc1ccccc1C(=O)Nc1cccc(C(=O)OCc2cc(=O)n3nc(C4CC4)sc3n2)c1	none (no result: D2 PAM-1, D2 ag-1, D2 antag, D2 ag-2)
CC1CCN(c2nc3ccccc3nc2C(F)(F)F)CC1	none (no result: D2 PAM-1, D2 ag-1, D2 antag)
CCOc1cc2c(cc1/C=C/c1noc(C)c1[N+](=O)[O-])OC(C)C2 (stereo not given)	D2 ag-2 64
CCOc1ccc(-n2c(Cc3cc(=O)[nH]c(=O)[nH]3)nnc2SCC)cc1	D2 antag 40
C=CCc1ccc(OCC(O)CN2CCc3ccccc3C2)c(OC)c1 (stereo not given)	D2 antag 47
COc1ccc(NC(=O)N2CCCCC2c2cccnc2)cc1 (stereo not given)	none
O=C(CN(c1cccc(C(F)(F)F)c1)S(=O)(=O)c1ccccc1)N1CCOCC1	D2 ag-1 inconclusive
CCCCC(Sc1nc(N)c(NC(=O)c2ccc(OCC)cc2)c(=O)[nH]1)C(=O)O (stereo not given)	D2 PAM-2 31.2
Cc1nc2ccc(-c3nc4ccccc4o3)cc2[nH]1	none
O=C(Cn1c2[n+](c3ccc(C(F)(F)F)cc31)CCCCC2)c1cccc([N+](=O)[O-])c1	D2 antag 35
O=c1c(=O)n(-c2ccccc2)ccn1Cc1cccc(C(F)(F)F)c1	none (no result: D2 PAM-1, D2 ag-1, D2 antag)
C=CC(COCc1ccccc1)N(C(=O)OC(C)(C)C)S(=O)(=O)c1ccccc1Br (stereo not given)	D2 antag 68.0
CC(C)NCC(O)c1ccc(O)c(O)c1 (stereo not given)	D2 PAM-2 33.2
O=C(CN1c2ccc(Br)cc2-c2ccccc2S1(=O)=O)N1CCCCC1	none (no result: D2 PAM-1, D2 ag-1, D2 antag, D2 ag-2)
CCOC(=O)c1c(-c2ccc(C)cc2)cn2ccccc12	none
CC1CCN(CCCCOc2ccccc2[N+](=O)[O-])CC1	D2 antag 79.8
O=C(CCC1N=C2c3ccccc3N=C(SCc3ccccc3F)N2C1=O)NCc1ccc(F)cc1 (stereo not given)	none (no result: D2 PAM-1, D2 ag-1, D2 antag)
O=C(O)c1cccnc1SCc1cccc(Cl)c1	D2 antag 44.6
Nc1nonc1-c1nc2ccccc2n1CC(=O)Nc1cccc(C(F)(F)F)c1	none (no result: D2 PAM-1, D2 ag-1, D2 antag)
NC(N)=N/N=C/c1ccc(OS(=O)(=O)c2ccccc2)cc1	D2 antag 30
CCOc1cccc(/C(O)=C2/C(=O)C(=O)N(CCOC)C2c2ccco2)c1 (stereo not given)	D2 PAM-2 34
O=C(CCCN1CCC(c2ccccc2)C1)c1ccc2c(c1)OCCO2 (stereo not given)	D2 antag 79
CCOC(=O)C1CCCN(C(=O)c2ccccc2SCCOC)C1 (stereo not given)	D2 antag 30
CCCCCCn1c(=O)n2n(c1=O)C[C@]1(OC(=O)NCc3ccccc3)CN(S(=O)(=O)c3ccc(C)cc3)C[C@]1(O)C2	none (no result: D2 PAM-2, D2 antag, D2 ag-2)
O=C(CSc1cc(Cl)ccc1Cl)NC1CC1	none
COc1cccc(S(=O)(=O)Nc2cccc(C(=O)N3CCOCC3)c2)c1	D2 antag 36
O=C(NCc1cccc(F)c1)c1ccc(CS(=O)c2ccccc2Cl)o1 (stereo not given)	none (no result: D2 PAM-1, D2 ag-1, D2 antag)
Cc1cc(/C(N)=N/OC(=O)c2ccc(Cl)cc2)no1	none
Fc1ccc(N2CCN(c3nnnn3-c3ccccc3)CC2)cc1	D2 antag 50
CSc1ccc(/C=C(/Sc2nnc(-c3ccccc3)o2)C(=O)O)cc1	none
COc1ccc(N2CCN(C3CCCN(Cc4ccc(F)cc4)C3)CC2)cc1 (stereo not given)	none
CC(=O)Nc1cccc(NC(=O)CSc2nnc(Cc3cccn3C)n2-c2ccc(F)cc2)c1	D2 antag 49
CC1=C(CCN2CCN(C3CCCC3)C(CCO)C2)C(C)(C)CCC1 (stereo not given)	none
COc1ccc(/C=C/C(=O)Nc2ccccc2C(=O)O)cc1	D2 antag 34
COC(=O)C1Sc2[nH]c(=O)sc2C(c2ccc(Cl)cc2)C1C(=O)OC (stereo not given)	D2 antag 37.6
O=C(COC(=O)C1(c2ccccc2)CC1)N1CCN(c2ccc(F)cc2)CC1	D2 antag 35.5
Cc1nc(-n2nc(C)c(Cc3ccc(Cl)cc3)c2C)sc1C(=O)N1CCC(C)CC1	none (no result: D2 PAM-1, D2 ag-1, D2 antag)
Nc1c(N(CCC2=CCCCC2)C(=O)COc2ccc(F)cc2)c(=O)[nH]c(=O)n1Cc1ccccc1	none
Cc1ccc(C)c(N2CCN(C(=O)CN3CCSc4ccc(S(=O)(=O)N(C)C)cc43)CC2)c1	none (no result: D2 PAM-1, D2 ag-1, D2 antag)
CC(C)Oc1ccc(C2CC(=O)N(c3ccc(N(C)C)cc3)C2=O)cc1 (stereo not given)	D2 antag 34
Cc1ccc(Cl)cc1NC(=O)CN(C)S(=O)(=O)c1ccc2c(c1)n(C)c(=O)c(=O)n2C	none (no result: D2 PAM-1, D2 ag-1, D2 antag)
COc1cc(C(=O)NC(C)c2ccc(-n3ccnc3)cc2)cc(OC)c1C (stereo not given)	D2 PAM-2 31
CCN(CC)S(=O)(=O)c1ccc(NC(=O)Cn2c(=O)sc3ccccc32)cc1	D2 antag 43
O=C(NCC(O)c1ccc([N+](=O)[O-])cc1)Nc1ccccc1 (stereo not given)	none
